{"source": "PubChem BioAssay AID1022", "about": "(Emory University Molecular Libraries Screening Center, 2008)", "note": "Where “and” joins values, the source holds several entries; their conditions need not be identical. Identical values can stand only once. About 3,300 (1.5%) of roughly 220,000 compounds were called active.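 How the source made its calls: active means compounds that cut the protein-peptide binding signal by more than 50% relative to plate controls in a single-dose test; inactive means the rest.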 Shown is part of a subset that was picked to be rich in actives. Where a structure was tested more than once in an assay, its records may differ in their call.", "data": [{"target": "Induced myeloid leukemia cell differentiation protein Mcl-1 (Homo sapiens) (UniProt Q07820)", "sequence (Q07820 whole entry, looked up)": "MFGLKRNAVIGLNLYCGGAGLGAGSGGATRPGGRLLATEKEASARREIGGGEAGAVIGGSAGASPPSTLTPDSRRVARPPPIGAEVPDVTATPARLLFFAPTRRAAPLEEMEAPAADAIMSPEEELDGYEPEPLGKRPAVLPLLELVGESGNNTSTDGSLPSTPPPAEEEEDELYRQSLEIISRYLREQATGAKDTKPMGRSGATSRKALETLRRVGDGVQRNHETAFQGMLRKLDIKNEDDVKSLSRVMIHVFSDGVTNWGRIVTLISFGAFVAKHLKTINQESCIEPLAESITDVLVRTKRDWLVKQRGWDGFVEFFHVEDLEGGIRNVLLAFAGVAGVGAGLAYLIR", "assay": "Mcl-1/Noxa binding inhibitors, primary screen, biochemical, TR-FRET, 1536-well (AID 1022);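 further: His-tagged Mcl-1 with rhodamine Noxa BH3 peptide and terbium anti-His antibody; 0% = Mcl-1 plus Noxa peptide wells and 100% = peptide-only wells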", "settings": "TR-FRET Mcl-1/Noxa peptide binding, 2 h; at 21.7 µM; stronger effect = higher value", "values": [{"smiles": "CS(=O)(=O)c1ccc2c(c1)SC1=NC(=O)/C(=C/c3ccco3)C(=N)N12", "inhibition": "103% (active)"}, {"smiles": "CN(C)c1ccc(/C=N/N(Cc2ccccc2)c2ccccc2)cc1", "inhibition": "95.7% (active)"}, {"smiles": "Clc1ccc(C2=CSC3=Nc4cccc5cccc(c45)N23)cc1", "inhibition": "61.8% (active)"}, {"smiles": "Cc1cc(N2CCN(c3ccccc3)CC2)nc(N2CCOCC2)n1", "inhibition": "14.2% (inactive)"}, {"smiles": "O=C(Nc1cccc2c1N(C(=O)c1ccco1)CCC2)c1ccco1", "inhibition": "18.1% (inactive)"}, {"smiles": "CCOc1ccc(N=C2NC(=O)S/C2=C\\c2ccc(O)cc2)cc1", "inhibition": "98.8% (active)"}, {"smiles": "CCc1ccccc1N1C(=O)C2C3CC(=O)C(c4ccccc43)C2C1=O", "note": "(centres undefined)", "inhibition": "1.91% (inactive)"}, {"smiles": "C#CCO[C@@H]1C[C@H](n2cnc3c(=O)[nH]c(NC(=O)C(C)C)nc32)O[C@@H]1CO", "inhibition": "-275% (inactive)"}, {"smiles": "CC(=O)Nc1ccc(NC(=O)CSc2ncnc3c2cnn3Cc2ccccc2)cc1", "inhibition": "9.1% (inactive)"}, {"smiles": "COc1ccc(C(=O)C2CCCN(Cc3ccc4nonc4c3)C2)c(C)c1", "note": "(centres undefined)", "inhibition": "0.59% (inactive)"}, {"smiles": "Cc1cc(=O)[nH]c2nnnn12", "inhibition": "0.51% (inactive)"}, {"smiles": "Cn1cnc(S(=O)(=O)Nc2ccc3c(c2)OCCO3)c1", "inhibition": "-2.52% (inactive)"}, {"smiles": "C=CC(COCc1ccccc1)N(Cc1ccccc1)S(=O)(=O)c1ccccc1Br", "note": "(centres undefined)", "inhibition": "-9.99% (inactive)"}, {"smiles": "CC(=O)Nc1ccc(C(=O)/C=C/c2ccc[nH]2)cc1", "inhibition": "15.7% (inactive)"}, {"smiles": "CCN1C(=O)/C(=C2/Sc3ccccc3N2CCCS(=O)(=O)O)SC1=S", "inhibition": "23% (inactive) and 61.3% (active)"}, {"smiles": "O=C(O)CC1(CC(=O)Nc2cccc(C(F)(F)F)c2)CCCC1", "inhibition": "-33.1% (inactive)"}, {"smiles": "Cc1ccc(-c2nn(-c3ccccc3)cc2/C=C/C(=O)Nc2cccc(S(N)(=O)=O)c2)cc1", "inhibition": "7.42% (inactive)"}, {"smiles": "Oc1c(C(c2ccccn2)N2CCOCC2)ccc2cccnc12", "note": "(centres undefined)", "inhibition": "5.37% (inactive)"}, {"smiles": "CC1CCN(c2ccc([N+](=O)[O-])c(SCCO)c2)CC1", "inhibition": "-16% (inactive)"}, {"smiles": "C=CCN(c1ccccc1C(=O)NCC(=O)OCC)S(=O)(=O)c1ccc(C)cc1", "inhibition": "8.19% (inactive)"}, {"smiles": "O=C(Nc1ccc(F)cc1F)N1CCCN(CCOc2ccccc2)CC1", "inhibition": "9.38% (inactive)"}, {"smiles": "O=[N+]([O-])c1cc(Br)c(O)c(/C=N/Nc2nc3ccccc3s2)c1", "inhibition": "79.4% (active)"}, {"smiles": "COc1ccc2nc(Nc3nc4cc5c(cc4s3)OCCO5)sc2c1", "inhibition": "-76.2% (inactive)"}, {"smiles": "COCCn1nnnc1C(c1cc2ccc(OC)cc2[nH]c1=O)N1CCc2ccccc2C1", "note": "(centres undefined)", "inhibition": "58.9% (active)"}, {"smiles": "Cn1cccc1/C=C1\\SC(=O)N(CC(=O)Nc2ccc(F)cc2)C1=O", "inhibition": "12.7% (inactive)"}, {"smiles": "O=C(O)CC12CC3CC(C1)CC(n1ncc(NCc4ccc(F)cc4)c(Cl)c1=O)(C3)C2", "inhibition": "16.2% (inactive)"}, {"smiles": "CCc1c(C)nc2cc(-c3cccs3)[nH]n2c1=O", "inhibition": "7.24% (inactive)"}, {"smiles": "Cc1ccc(N=Nc2c(C)[nH]n(-c3ccccc3)c2=O)cc1", "inhibition": "23.8% (inactive)"}, {"smiles": "c1ccc(CSc2nnc(-c3ccco3)n2Cc2ccccc2)cc1", "inhibition": "53% (active)"}, {"smiles": "CCn1c(-c2cc(OC)ccc2OC)csc1=Nc1c(C)n(C)n(-c2ccccc2)c1=O", "inhibition": "10.7% (inactive)"}, {"smiles": "CCc1nnc(NC(=O)Cc2cccs2)s1", "inhibition": "32.4% (inactive)"}, {"smiles": "COc1cccc2c(O)cc(=O)n(C)c12", "inhibition": "-20.5% (inactive)"}, {"smiles": "O=C(Cn1cnc2cc([N+](=O)[O-])ccc2c1=O)NC(=O)NCc1ccccc1", "inhibition": "53.5% (active)"}, {"smiles": "CC1=C(C)CC2C(=O)N(c3cccc4ccccc34)C(=O)C2C1", "note": "(centres undefined)", "inhibition": "53.5% (active)"}, {"smiles": "O=C(Cn1nnc(N2CCCCC2)n1)c1ccc(Cl)c(Cl)c1", "inhibition": "13.1% (inactive)"}, {"smiles": "CC(C)(C)c1cc(C(=O)NN)n(Cc2ccc(Cl)cc2Cl)n1", "inhibition": "-5.62% (inactive)"}, {"smiles": "CCc1ccc(NC(=O)Cn2nc(C)c([N+](=O)[O-])c2C)cc1", "inhibition": "3.69% (inactive)"}, {"smiles": "CN1CCN(c2ncc3c(n2)CC(c2ccccc2F)CC3=O)CC1", "note": "(centres undefined)", "inhibition": "-10.3% (inactive)"}, {"smiles": "O=C(Nc1cccc2ncccc12)C(Cl)(Cl)Cl", "inhibition": "11.1% (inactive)"}, {"smiles": "Cc1c(NC(=O)CN2C(=O)C(=O)N(Cc3ccccc3)C2=O)c(=O)n(-c2ccccc2)n1C", "inhibition": "8.51% (inactive)"}, {"smiles": "COc1ccc(NC(=O)/C(Cl)=C(/Cl)S(=O)Cc2ccc(C)cc2)cn1", "note": "(centres undefined)", "inhibition": "65.8% (active)"}, {"smiles": "CCc1cc(C(=O)c2ccc(OC)cc2)c(NC(=O)CN2CCN(C)CC2)s1", "inhibition": "0.41% (inactive)"}, {"smiles": "COc1ccc2nc(NC(=O)c3ccc(Br)s3)sc2c1", "inhibition": "15.7% (inactive)"}, {"smiles": "CC(C)(C)n1cnnc1Sc1ccc([N+](=O)[O-])cn1", "inhibition": "2.83% (inactive)"}, {"smiles": "Cc1ccc(S(=O)(=O)N/N=C\\c2cc3c(cc2[N+](=O)[O-])OCO3)cc1", "inhibition": "35.1% (inactive)"}, {"smiles": "O=C(CNC(=O)COc1ccccc1)NCCc1ccccn1", "inhibition": "23.7% (inactive)"}, {"smiles": "Cc1ccc(S(=O)(=O)Nc2nc3ccccc3s2)cc1[N+](=O)[O-]", "inhibition": "9.42% (inactive)"}, {"smiles": "O=C1CC(Sc2ncn[nH]2)C(=O)N1c1ccccc1", "note": "(centres undefined)", "inhibition": "54.4% (active)"}, {"smiles": "CCOC(=O)c1c(CC(C)C)csc1/N=C/C1=C(O)CCCC1=O", "inhibition": "-5.98% (inactive)"}]}]}
